The subject of experiment [1] is Human papillomavirus type 1a protein E7 (residues 44-93). Kind of experiment: HPV1a E7 fragment binders on microarrays, primary screen, biochemical, small-molecule microarray, residues 44-93, 635 nm fluorescence (AID 1108).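 Further: E7 fragment applied at 1 µg/mL in TBST for 1 h at 4 C; score combines spot fluorescence with its signal to noise ratio.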 The note with it: small-molecule microarray binding, fluorescence 635 nm; higher = more signal.
A short description of experiment [2]: modulators of HCV replicon luciferase signal, primary screen, HCV replication inhibitor project, Huh7 cells, luciferase reporter (AID 1109).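 Further: huh7 hepatoma cells harbouring a luciferase neomycin HCV replicon reporter; luciferase luminescence as measure of HCV replicon replication; test concentration not given here.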 The settings on record: 48 h, higher = more signal. In general terms: A replicon is a self-replicating genome or part of one, used to study replication in cells.
Experiment [3] concerns the target Left-right determination factor 2 (Homo sapiens) (UniProt O00292). Kind of experiment: LEFTY2 binders on small-molecule microarrays, primary screen, biochemical, small-molecule microarray, 635 nm fluorescence scan (AID 1110). The note with it: LEFTY2 binding, higher = more signal.
Experiment [4] deals with Calmodulin-1 (Homo sapiens) (UniProt P0DP23). The experiment is described as follows: CALM1 binders on microarrays, EGTA buffer, profiling panel, biochemical, small-molecule microarray, Cy5-labelled CALM1 (AID 1111).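 Further: labelled calmodulin applied in Tris saline Tween buffer holding calcium plus EGTA and DTT.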 The note with it: Cy5-CALM1 binding fluorescence, higher = more signal.
The target is the same in experiment [5]. The experiment is described as follows: calcium-bound CALM1 binders on microarrays, profiling panel, artefact control for SMM control-protein annotation, biochemical, small-molecule microarray, Cy5-labelled CALM1, plus calcium (AID 1112).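 Further: score merges spot fluorescence with signal to noise from triplicate slides.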 The settings on record: Cy5-CALM1 binding fluorescence, higher = more signal.
Experiment [6] in a line: small-molecule microarray binders of probe aWnt5a, primary screen, biochemical, biotinylated probe, 635/667 nm fluorescence (AID 1113).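 Further: score merges 667 nm fluorescence intensity with signal-to-noise per printed feature.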 The note with it: higher = more signal.
Experiment [7] is described as follows: small-molecule microarray binders of probe aShh, primary screen, biochemical, biotinylated probe, 635/667 nm fluorescence (AID 1114).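 Further: probe is biotin-labelled aShh protein from a stem cell growth factor screen; measures binding of labelled protein to compounds printed on the slide; score merges feature fluorescence at 667 nm with signal-to-noise.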 The settings on record: higher = more signal.
Experiment [8] is described as follows: small-molecule microarray binders of probe aNog, primary screen, biochemical, biotinylated probe, 635/667 nm fluorescence (AID 1115).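 Further: probe is biotinylated aNog protein used at 0.15 µg/mL for 1 h at 4 C; z-score combines 667 nm fluorescence of each spot with its signal to noise.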 The settings on record: higher = more signal.
The target of experiment [9] is Torsin-1A-interacting protein 1 (Homo sapiens) (UniProt Q5JTV8). Kind of experiment: LAP1 binders from COS7 cell lysate, primary screen, small-molecule microarray, 635/667 nm fluorescence (AID 1116). The note with it: COS7-hLAP1 lysate binding, 635 nm fluorescence, higher = more signal.
Torsin-1A-interacting protein 1 (Homo sapiens), sequence (Q5JTV8 whole entry, looked up): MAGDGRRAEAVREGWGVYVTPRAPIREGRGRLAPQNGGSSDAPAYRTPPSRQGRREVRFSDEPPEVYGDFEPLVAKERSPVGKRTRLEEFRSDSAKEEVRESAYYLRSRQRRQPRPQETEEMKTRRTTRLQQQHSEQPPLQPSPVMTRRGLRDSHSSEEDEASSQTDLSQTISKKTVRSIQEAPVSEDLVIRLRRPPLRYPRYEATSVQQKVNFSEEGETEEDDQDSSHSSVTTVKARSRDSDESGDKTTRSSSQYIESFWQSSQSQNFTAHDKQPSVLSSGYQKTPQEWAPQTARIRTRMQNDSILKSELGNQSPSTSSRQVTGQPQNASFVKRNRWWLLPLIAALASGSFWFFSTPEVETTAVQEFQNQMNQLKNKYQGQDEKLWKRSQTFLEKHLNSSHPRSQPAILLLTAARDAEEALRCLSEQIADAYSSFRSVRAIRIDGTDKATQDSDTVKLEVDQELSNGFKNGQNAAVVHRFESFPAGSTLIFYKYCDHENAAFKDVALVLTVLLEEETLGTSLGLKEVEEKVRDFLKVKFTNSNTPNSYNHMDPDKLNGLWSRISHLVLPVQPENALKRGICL
Experiment [10] deals with Alpha-bungarotoxin (Bungarus multicinctus) (UniProt P60615). The experiment is described as follows: alpha-bungarotoxin binders on microarray, profiling panel, artefact control for SMM control protein annotation, biochemical, small-molecule microarray, Alexa647 label, 635/667 nm fluorescence (AID 1117). The note with it: alpha-BTX-A647 binding fluorescence, higher = more signal.
Alpha-bungarotoxin (Bungarus multicinctus), sequence (P60615 whole entry, looked up): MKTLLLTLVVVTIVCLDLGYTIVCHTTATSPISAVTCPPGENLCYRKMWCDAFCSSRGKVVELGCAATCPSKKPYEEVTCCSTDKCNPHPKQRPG

Left-right determination factor 2 (Homo sapiens), sequence (O00292 whole entry, looked up): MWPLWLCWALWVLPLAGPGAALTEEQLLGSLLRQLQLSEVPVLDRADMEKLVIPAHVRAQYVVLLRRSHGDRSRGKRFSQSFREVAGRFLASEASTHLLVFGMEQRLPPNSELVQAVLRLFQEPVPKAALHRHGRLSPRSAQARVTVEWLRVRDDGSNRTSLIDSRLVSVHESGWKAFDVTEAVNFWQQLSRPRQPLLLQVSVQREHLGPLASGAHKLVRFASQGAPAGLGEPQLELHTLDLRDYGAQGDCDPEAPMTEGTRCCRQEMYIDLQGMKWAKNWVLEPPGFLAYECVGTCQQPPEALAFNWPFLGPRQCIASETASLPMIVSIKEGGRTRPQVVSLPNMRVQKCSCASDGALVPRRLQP

Consider `COC(=O)C(CC#Cc1ccc2c(c1)[C@]1(C(=O)N2)[C@H](c2ccccc2OCCO)N2[C@H](c3ccccc3)[C@H](c3ccccc3)OC(=O)[C@H]2[C@@H]1C(=O)NC[C@H](O)c1ccccc1)C(=O)OC`, for which the composite z-score in experiment [1] was 1.39; in experiment [3], 0.261; in experiment [4], 0.0614; in experiment [5], -0.316; in experiment [6] it was 0.285; in experiment [7], 2.44. Moreover, the composite z-score was 0.108 in [8], 2.19 in experiment [9] and 0.971 in experiment [10]. The compound also yielded a z-score in [2] of -2.08.

Turning to `[N-]=[N+]=Nc1ccccc1[C@H]1OC(c2ccc(OCCCO)cc2)=N[C@@]1(CCS(=O)(=O)c1ccccc1)C(=O)NCCN1CCOCC1`, the composite z-score is 1.4 in [1]; -0.354 in experiment [3]; 0.757 in experiment [4]; -0.368 in experiment [5]; 0.0246 in experiment [6]; 0.315 in experiment [7]. Further, the composite z-score turned out to be 1.03 in experiment [8], 0.936 in experiment [9] and 0.755 in experiment [10]. In addition, in experiment [2], the z-score came out at 0.517.

Regarding `NC(N)=NCCCn1cc(CNC(=O)[C@@H](N)Cc2ccccc2)nn1`, the composite z-score is -0.15 in [1]; 0.566 in experiment [3]; -0.806 in experiment [4]; -0.458 in experiment [5]; -0.128 in experiment [6]; -0.0146 in experiment [7]. Also, the composite z-score in [8] turned out to be 0.0472; in [9], 0.984; in experiment [10] it was 0.0071. In experiment [2], this compound displayed a z-score of -0.332.

`CC(=O)NCCCC[C@@H]1NC(=O)[C@H]2C[C@@H](C(=O)NCCCC[N+](C)(C)C)[C@@H](c3cccc(OCCO)c3)N2C1=O`: the composite z-score in experiment [1] is -0.194; in experiment [3] it was 1.47; in experiment [4], -2.42; in experiment [5], -1.62; in experiment [6] it was 0.027; in [7] it was 0.0121. In addition, the composite z-score was -0.122 in experiment [8], 1.04 in experiment [9] and 0.604 in experiment [10]. Also, the z-score in experiment [2] is -1.08.

With `COC(=O)c1c(CC[C@@H](CO)NC(=O)N2CCC[C@H]2Cn2cc(Cc3ccccc3)nn2)oc(C(C)=O)c1C(=O)OC`, the composite z-score in experiment [1] was 0.916; in experiment [3] it was -0.0041; in experiment [4] it was -0.128; in experiment [5] it was -0.658; in experiment [6], -0.0778; in experiment [7] it was -0.167. Also, the values for the composite z-score in experiment [8], in experiment [9] and in experiment [10] were 0.113, 0.0411 and 0.17, respectively. Also, the z-score in [2] turned out to be 0.139.

With `CCOC(=O)C[C@H]1[C@H](OC(=O)Cc2ccc3c(c2)OCO3)[C@@H](NC(=O)CC(C)C)c2cc(OCCCO)ccc2N1C(=O)Cc1ccc(OC)cc1`, the composite z-score in experiment [1] was 0.479; in experiment [3], 0.073; in experiment [4], -0.221; in experiment [5], -0.361; in experiment [6], -0.012; in experiment [7] it was -0.138. Also, the composite z-score is -0.25 in experiment [8], 0.466 in [9] and 1.03 in experiment [10]. In experiment [2], this compound came in with a z-score of -0.948.

On to `CCCC[C@@H]1C[C@H]1[C@@H](NC(=O)c1cccs1)c1ccc(C(F)(F)F)cc1`, for which the composite z-score in [1] was -0.47; in [3], -0.45; in experiment [4], -0.501; in experiment [5] it was -1.05; in experiment [6], -0.0334; in experiment [7], 0.214. Besides, the composite z-score in experiment [8] was 0.277; in experiment [9], -0.515; in experiment [10], 0.237. Also, the z-score in experiment [2] is -0.152.

On to `C=CC[C@]1(C(=O)NCCN2CCOCC2)N=C(c2ccc(OCCCO)cc2)O[C@H]1c1ccccc1CN=[N+]=[N-]`, for which the composite z-score in experiment [1] is 0.396; in [3], 0.632; in experiment [4] it was 0.21; in [5] it was -0.528; in experiment [6] it was 0.0023; in [7] it was -0.203. In addition, the composite z-score in experiment [8] was -0.193; in [9], 0.554; in experiment [10] it was -0.0452. This compound yielded a z-score in experiment [2] of -1.59.

In the case of `O=C1O[C@@H](c2ccccc2)[C@@H](c2ccccc2)N2[C@@H](c3ccc(O)cc3)[C@]3(C(=O)Nc4ccc(C#CC5=CCCCC5)cc43)[C@@H](C(=O)NC[C@H](O)c3ccccc3)[C@H]12`, the composite z-score is 1.4 in experiment [1]; 0.915 in [3]; 1.11 in [4]; 0.293 in experiment [5]; 0.0964 in [6]; -0.0769 in experiment [7]. The composite z-score in [8] was 0.654; in [9] it was 1.52; in experiment [10], 0.774. Besides, the z-score in [2] is -1.31.

Consider `CC(C)C(=C=CC[C@H](O)c1ccc(OCCO)cc1)C[C@H](O)c1ccccn1`, for which the composite z-score in experiment [1] is 1.22; in experiment [3], -0.0676; in [4], 0.0123; in [5], -0.0896; in experiment [6], -0.1; in experiment [7], -0.0769. In addition, the results for the composite z-score in [8], in [9] and in [10] were -0.132, 0.859 and 1.6, respectively. Also, the z-score in experiment [2] is -0.789.

Turning to `COC(=O)[C@@]1(Cc2ccc(F)cc2)[C@H]2c3cc(C(=O)N4CCCC4)n(CCN4CNCC4=O)c3C[C@H]2CN1C(=O)c1ccccc1`, the composite z-score was 1.44 in [1]; -1 in [3]; -0.606 in [4]; -0.234 in [5]; 0.307 in experiment [6]; 0.151 in experiment [7]. In addition, the figures for the composite z-score in [8], in experiment [9] and in experiment [10] were -0.158, 2.1 and 1.07, respectively. In [2], this compound returned a z-score of -1.8.

For the compound `COCCCNC(=O)[C@@]1(Cc2ccccc2N=[N+]=[N-])COC(c2ccc(OCCCO)cc2)=N1`, the composite z-score is 1.44 in [1]; 0.185 in experiment [3]; 1.43 in experiment [4]; 0.414 in [5]; 0.0165 in experiment [6]; 0.284 in experiment [7]. Moreover, the composite z-score was determined as 0.747 in experiment [8], 2 in [9] and 2.18 in experiment [10]. Also, the z-score in experiment [2] was -0.899.

As for `[N-]=[N+]=Nc1ccccc1C[C@]1(C(=O)N2CCOCC2)N=C(c2ccc(OCCCO)cc2)O[C@H]1c1ccccc1`, the composite z-score in experiment [1] was 1.04; in experiment [3], 0.444; in experiment [4], 1.17; in [5] it was 0.173; in experiment [6] it was 0.104; in experiment [7], -0.153. For the same compound, the results for the composite z-score in experiment [8], in experiment [9] and in experiment [10] were 0.347, 1.18 and 1.31, respectively. Also, the z-score in experiment [2] is -1.81.

On to `COC(=O)C1=CC(CCCO)=CC(C2CC2)N(C)C=C1C(=O)OC` (stereo not given), for which the composite z-score in [1] was -0.105; in experiment [3] it was -0.087; in [4], 0.727; in experiment [5], 0.295; in experiment [6], -0.184; in experiment [7], 0.449. The figures for the composite z-score in experiment [8], in [9] and in experiment [10] were -0.328, 1.03 and -0.24, respectively. The compound further displayed a z-score in experiment [2] of -0.902.

In the case of `CC(CO)N1C(=O)[C@@H]2[C@H]3C(=O)OCC=C[C@H]3OC23C=CCN(CCN2CCOCC2)C(=O)[C@@H]13` (stereo not given in full), the composite z-score was -0.186 in experiment [1]; -0.396 in experiment [3]; -0.998 in experiment [4]; -1.55 in experiment [5]; -0.144 in experiment [6]; -0.309 in [7]. In addition, the composite z-score in [8] was -0.5; in [9], -0.469; in [10], -0.245. In experiment [2], this compound registered a z-score of 0.606.

Regarding `C=CCC(OC(C)=O)[C@@H]1[C@@H](N(Cc2cc3ccccc3o2)C(=O)Cc2ccc(F)cc2)c2cc(OCCCO)ccc2N1C(=O)c1ccc2ccccc2c1` (stereo not given in full), the composite z-score in experiment [1] was -0.722; in experiment [3] it was -0.453; in [4], -0.478; in [5], -0.06; in experiment [6] it was -0.0843; in [7] it was 0.179. Further, the composite z-score in experiment [8] is -0.24; in experiment [9] it was 0.0682; in [10], 1.29. Also, the z-score in experiment [2] was -1.18.

For `COC(=O)[C@@]1(Cc2ccc(OC)cc2)[C@H]2c3cc(C(=O)N4CCCC4)n(Cc4c(-c5ccccc5)noc4C)c3C[C@H]2CN1C(=O)c1ccccc1`, the composite z-score in [1] was 1.41; in [3] it was -0.181; in [4], 1.5; in experiment [5], 0.716; in experiment [6] it was 0.42; in experiment [7] it was 0.268. For the same compound, the composite z-score was 1.85 in [8], 0.764 in experiment [9] and 0.818 in experiment [10]. Further, in experiment [2], the z-score is -2.21.

For the origin of these results see PubChem BioAssay.
